Results filed as inconclusive are left out. The source made the active and inactive calls. Calls follow the shape of the dose curve; as a rule, active = well fitted inhibition curve with a large enough effect; inconclusive = small, poorly fitted or top-dose-only effect; inactive = flat fitted curve, though single readings scatter.
Tests used:
[1] = qHTS profiling for inhibitors of Plasmodium falciparum proliferation (AID 504749);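 as to activity, negative = inhibition: 0% = DMSO vehicle and full inhibition = artemisinin control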; as to all read-outs here: nearly all actives have a fitted effect of over 60% in size; conditions: P. falciparum in erythrocytes, SYBR Green DNA, 72 h; for activity, negative = inhibition: at 28.7 µM (top of the series)
Procedure, shortened: (§1)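 Fluorescence of SYBR Green-bound parasite DNA, read at 485/535 nm, served as the growth measure. Infected erythrocytes were cultured with compound 72 h; artemisinin (0.29 uM) and DMSO wells defined the normalization range.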

[2] = system: 3D7; experiment: as above; conditions: P. falciparum in erythrocytes, SYBR Green DNA, 72 h; series mostly up to 28.7 µM
Procedure, shortened: as §1

[3] = system: 7G8; experiment: as above; conditions: P. falciparum in erythrocytes, SYBR Green DNA, 72 h; series mostly up to 28.7 µM
Procedure, shortened: as §1

[4] = system: AA1029; experiment: as above; conditions: P. falciparum in erythrocytes, SYBR Green DNA, 72 h; series mostly up to 28.7 µM
Procedure, shortened: as §1

[5] = system: AS120; experiment: as above; conditions: P. falciparum in erythrocytes, SYBR Green DNA, 72 h; series mostly up to 28.7 µM
Procedure, shortened: as §1

[6] = system: ATS189; experiment: as above; conditions: P. falciparum in erythrocytes, SYBR Green DNA, 72 h; series mostly up to 28.7 µM
Procedure, shortened: as §1

[7] = system: ATS95; experiment: as above; conditions: P. falciparum in erythrocytes, SYBR Green DNA, 72 h; series mostly up to 28.7 µM
Procedure, shortened: as §1

[8] = system: C2A; experiment: as above; conditions: P. falciparum in erythrocytes, SYBR Green DNA, 72 h; series mostly up to 28.7 µM
Procedure, shortened: as §1

[9] = system: CP185; experiment: as above; conditions: P. falciparum in erythrocytes, SYBR Green DNA, 72 h; series mostly up to 28.7 µM
Procedure, shortened: as §1

[10] = system: CP192; experiment: as above; conditions: P. falciparum in erythrocytes, SYBR Green DNA, 72 h; series mostly up to 28.7 µM
Procedure, shortened: as §1

[11] = system: CP194; experiment: as above; conditions: P. falciparum in erythrocytes, SYBR Green DNA, 72 h; series mostly up to 28.7 µM
Procedure, shortened: as §1

[12] = system: CP201; experiment: as above; conditions: P. falciparum in erythrocytes, SYBR Green DNA, 72 h; series mostly up to 28.7 µM
Procedure, shortened: as §1

[13] = system: CP211; experiment: as above; conditions: P. falciparum in erythrocytes, SYBR Green DNA, 72 h; series mostly up to 28.7 µM
Procedure, shortened: as §1

[14] = system: CP215; experiment: as above; conditions: P. falciparum in erythrocytes, SYBR Green DNA, 72 h; series mostly up to 28.7 µM
Procedure, shortened: as §1

[15] = system: CP217; experiment: as above; conditions: P. falciparum in erythrocytes, SYBR Green DNA, 72 h; series mostly up to 28.7 µM
Procedure, shortened: as §1

[16] = system: CP191; experiment: as above; conditions: P. falciparum in erythrocytes, SYBR Green DNA, 72 h; series mostly up to 28.7 µM
Procedure, shortened: as §1

[17] = system: CP237; experiment: as above; conditions: P. falciparum in erythrocytes, SYBR Green DNA, 72 h; series mostly up to 28.7 µM
Procedure, shortened: as §1

[18] = system: CP203; experiment: as above; conditions: P. falciparum in erythrocytes, SYBR Green DNA, 72 h; series mostly up to 28.7 µM
Procedure, shortened: as §1
Potency is read from the fitted curve at half-maximal effect.

C=C1CC[C@@]2(O)[C@H]3Cc4ccc(O)c5c4[C@@]2(CCN3CC2CC2)[C@H]1O5
inactive: activity, negative = inhibition ([1]; parasite line A) 9.27% | activity, negative = inhibition ([1]; parasite line B) 12.8% | Potency [2] | Potency [3] | Potency [4] | Potency [5] | Potency [6] | Potency [7] | Potency [8] | Potency [9] | Potency [10] | Potency [11] | Potency [12] | Potency [13] | Potency [14] | Potency [15]

CCN(CC)CCN1C(=O)CN=C(c2ccccc2F)c2cc(Cl)ccc21
inactive: activity, negative = inhibition ([1]; parasite line A) -1.62% | activity, negative = inhibition ([1]; parasite line B) -4.36% | Potency [2] | Potency [5] | Potency [8] | Potency [16] | Potency [10] | Potency [12] | Potency [14] | Potency [15]

CC(CCc1ccccc1)NC(C)C(O)c1ccc(O)cc1 (centres undefined)
inactive: activity, negative = inhibition ([1]; parasite line A) 8.41% | activity, negative = inhibition ([1]; parasite line B) 8.3% | Potency [2] | Potency [9] | Potency [16] | Potency [10] | Potency [15]
active: Potency [17] 5.62 µM

c1ccc2c(c1)OCC(C1=NCCN1)O2 (centres undefined)
inactive: activity, negative = inhibition ([1]; parasite line A) -17.7% | activity, negative = inhibition ([1]; parasite line B) -17.9% | Potency [4] | Potency [5] | Potency [6] | Potency [7] | Potency [8] | Potency [9] | Potency [16] | Potency [10] | Potency [11] | Potency [12] | Potency [13] | Potency [14] | Potency [15]

CCCN1CCC[C@@H]2Cc3[nH]ncc3C[C@H]21
inactive: Potency [10] | Potency [11] | Potency [12] | Potency [13] | Potency [14]

c1ccc(C2CC2)c(OCC2=NCCN2)c1
inactive: activity, negative = inhibition ([1]; parasite line A) 6.76% | activity, negative = inhibition ([1]; parasite line B) 4.47% | Potency [2] | Potency [4] | Potency [5] | Potency [6] | Potency [7] | Potency [8] | Potency [9] | Potency [16] | Potency [10] | Potency [11] | Potency [12] | Potency [18] | Potency [13] | Potency [14] | Potency [15]

C[C@]12C/C(=C/O)C(=O)C[C@@H]1CC[C@@H]1[C@@H]2CC[C@@]2(C)[C@H]1CC[C@]2(C)O
inactive: activity, negative = inhibition ([1]; parasite line A) -16.2% | Potency [2] | Potency [4] | Potency [5] | Potency [6] | Potency [7] | Potency [8] | Potency [9] | Potency [10] | Potency [11] | Potency [12] | Potency [13] | Potency [14] | Potency [15] | Potency [17]

Cc1ccc(S(=O)(=O)N[C@@H](CCCCN)C(=O)CCl)cc1
inactive: Potency [10] | Potency [12] | Potency [18] | Potency [13] | Potency [14]
active: Potency ([1]; parasite line A) 7.08 µM | Potency [3] 8.91 µM | Potency [4] 10 µM | Potency [5] 11.2 µM | Potency [8] 11.2 µM | Potency [16] 8.91 µM

CC[C@@H](CO)NC(=O)[C@@H]1C=C2c3cccc4[nH]cc(c34)C[C@H]2N(C)C1
inactive: activity, negative = inhibition ([1]; parasite line A) 17.2% | activity, negative = inhibition ([1]; parasite line B) 1.58% | Potency [2] | Potency [4] | Potency [5] | Potency [6] | Potency [7] | Potency [8] | Potency [9] | Potency [16] | Potency [11] | Potency [12] | Potency [13] | Potency [14] | Potency [15] | Potency [17]

FC(F)(F)c1cccc(C2=CCN(CCc3ccc4ccccc4c3)CC2)c1
inactive: activity, negative = inhibition ([1]; parasite line A) -13.7% | activity, negative = inhibition ([1]; parasite line B) -28.6% | Potency [2] | Potency [3] | Potency [4] | Potency [5] | Potency [6] | Potency [7] | Potency [8] | Potency [9] | Potency [10] | Potency [11] | Potency [12] | Potency [13] | Potency [14] | Potency [15] | Potency [17]

Oc1ccc(Cl)cc1Cc1ccccc1
inactive: activity, negative = inhibition ([1]; parasite line A) -17.6% | Potency [8] | Potency [9] | Potency [12] | Potency [13]
active: Potency [3] 2 µM | Potency [5] 8.91 µM

C#CCOC(C(=O)OCCN(C)C)(c1ccccc1)c1ccccc1
inactive: activity, negative = inhibition ([1]; parasite line A) -0.224% | activity, negative = inhibition ([1]; parasite line B) 7.7% | Potency [2] | Potency [5] | Potency [6] | Potency [7] | Potency [8] | Potency [9] | Potency [16] | Potency [10] | Potency [11] | Potency [12] | Potency [13] | Potency [14] | Potency [15] | Potency [17]
active: Potency [3] 10 µM

CC(C)NCC(O)c1ccccc1Cl (centres undefined)
inactive: Potency [12]
active: Potency ([1]; parasite line B) 11.2 µM | Potency [3] 4.47 µM | Potency [4] 4.47 µM | Potency [5] 12.6 µM | Potency [7] 11.2 µM | Potency [15] 10 µM | Potency [17] 5.01 µM

c1ccc2c(c1)Nc1ccccc1S2
active: Potency [2] 4.47 µM | Potency [16] 7.94 µM
inactive: Potency [5] | Potency [12]

CCN(C(C)=O)c1cccc(-c2ccnc3c(C#N)cnn23)c1
inactive: activity, negative = inhibition ([1]; parasite line A) 6.76% | activity, negative = inhibition ([1]; parasite line B) 2.02% | Potency [2] | Potency [3] | Potency [4] | Potency [5] | Potency [6] | Potency [7] | Potency [8] | Potency [9] | Potency [16] | Potency [11] | Potency [12] | Potency [13] | Potency [14] | Potency [15] | Potency [17]

NP(N)(=O)NC(=O)c1ccc(F)cc1
inactive: activity, negative = inhibition ([1]; parasite line A) -1.33% | activity, negative = inhibition ([1]; parasite line B) 3.8% | Potency [2] | Potency [3] | Potency [4] | Potency [5] | Potency [6] | Potency [7] | Potency [8] | Potency [16] | Potency [10] | Potency [11] | Potency [12] | Potency [13] | Potency [14] | Potency [15] | Potency [17]

Cc1cccc(C)c1NC1=NCCCS1
inactive: activity, negative = inhibition ([1]; parasite line A) -16.9% | activity, negative = inhibition ([1]; parasite line B) -6.65% | Potency [2] | Potency [8] | Potency [16] | Potency [10]
active: Potency [3] 11.2 µM | Potency [17] 7.08 µM

CN1C(=S)CN=C(c2ccccc2)c2cc(Cl)ccc21
inactive: activity, negative = inhibition ([1]; parasite line A) -4.94% | activity, negative = inhibition ([1]; parasite line B) 2.35% | Potency [2] | Potency [3] | Potency [4] | Potency [5] | Potency [6] | Potency [7] | Potency [8] | Potency [9] | Potency [16] | Potency [11] | Potency [12] | Potency [13] | Potency [14] | Potency [15] | Potency [17]

CC(C)(C)NCC(O)c1cc(Cl)c(N)c(Cl)c1 (centres undefined)
active: Potency [3] 7.94 µM | Potency [17] 7.94 µM
inactive: activity, negative = inhibition ([1]; parasite line A) -4.99% | Potency [2] | Potency [8] | Potency [12] | Potency [13] | Potency [15]

O=c1[nH]c2ccccc2n1C1CCN(CCCC(c2ccc(F)cc2)c2ccc(F)cc2)CC1
active: Potency [2] 15.8 µM | Potency [14] 13.5 µM | Potency [17] 7.94 µM
inactive: activity, negative = inhibition ([1]; parasite line B) -29.2% | Potency [4] | Potency [6] | Potency [7] | Potency [8] | Potency [9] | Potency [10] | Potency [12] | Potency [18] | Potency [15]

O=[N+]([O-])c1cc([As](=O)(O)O)ccc1O
active: Potency ([1]; parasite line A) 3.98 µM | Potency ([1]; parasite line B) 3.16 µM | Potency [2] 3.98 µM | Potency [3] 3.98 µM | Potency [4] 3.16 µM | Potency [5] 3.16 µM | Potency [16] 3.16 µM | Potency [15] 3.16 µM | Potency [17] 3.16 µM

CC(C)(N)Cc1ccc(Cl)cc1
inactive: activity, negative = inhibition ([1]; parasite line A) -1.24% | activity, negative = inhibition ([1]; parasite line B) 1.12% | Potency [2] | Potency [5] | Potency [8] | Potency [9] | Potency [16] | Potency [10] | Potency [12] | Potency [13] | Potency [14] | Potency [15]
active: Potency [17] 8.91 µM

CCC1(C2=NCCN2)Cc2ccccc2O1 (centres undefined)
inactive: activity, negative = inhibition ([1]; parasite line A) 5.76% | activity, negative = inhibition ([1]; parasite line B) 6.35% | Potency [2] | Potency [10]
active: Potency [4] 11.2 µM | Potency [6] 7.94 µM | Potency [7] 8.91 µM | Potency [9] 10 µM | Potency [18] 10.7 µM | Potency [17] 10 µM

CN1C[C@H](CNC(=O)OCc2ccccc2)C[C@@H]2c3cccc4c3c(cn4C)C[C@H]21
active: Potency ([1]; parasite line A) 7.08 µM | Potency [3] 5.01 µM | Potency [4] 6.31 µM | Potency [5] 10 µM | Potency [6] 10 µM | Potency [7] 11.2 µM | Potency [8] 8.91 µM | Potency [9] 8.91 µM | Potency [13] 9.53 µM | Potency [15] 7.94 µM | Potency [17] 8.91 µM

— PubChem BioAssay (NCATS)
